Compounds with a hit are over-represented: about 21% of the library has one in this group of screens.
Shiga toxin inh – A qHTS for Small Molecule Inhibitors of Shiga Toxin; hit rate 9.2% among 290,000; Vero cells, Shiga toxin protein synthesis inhibition reporter; inhibition, % at 38.7 µM; AID 2315, 2010; in the data active = inhibition mostly above about 28%, no sharp cut-off; inactive = mostly below about 43%; note: 0% is about no effect
Pf growth 48h – Primary qHTS for delayed death inhibitors of the malarial parasite plastid, 48 hour incubation; P. falciparum luciferase growth in erythrocytes, 48 h; Potency, µM (doses to about 28.7 µM), inactives show at the highest dose activity change, negative = inhibition, most hits filed as inhibitors; hit rate 5.9% among 310,000; AID 504832, 2011; active = well fitted inhibition curve with a large enough effect; inconclusive = small, poorly fitted or top-dose-only effect, or another doubt; inactive = no such curve, though single readings can be large or run the other way; note: potency is the fitted concentration of half-maximal effect; % is set by controls: 0 for no effect and ±100 for the full control effect
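A one-generation exposure of luciferase-tagged malaria parasites in RPMI 1640/Albumax erythrocyte culture, 37 C and 5% CO2. Inhibition is inferred from decreased luminescence after adding detection reagent.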
Pf growth 96h – Primary qHTS for delayed death inhibitors of the malarial parasite plastid, 96 hour incubation; AID 504834, 2011; Potency, µM (series often up to 28.7 µM), inactives show top-dose activity change, negative = inhibition, hits mostly inhibitors; P. falciparum luciferase reporter growth, 96 h; hit rate 6.9% among 320,000; active = well fitted inhibition curve with a large enough effect; inconclusive = small, poorly fitted or top-dose-only effect, or another doubt; inactive = no such curve, though single readings can be large or run the other way; note: potency is the fitted concentration of half-maximal effect; % is set by controls: 0 for no effect and ±100 for the full control effect
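Erythrocytes infected with luciferase-expressing P. falciparum were dispensed at 2% hematocrit and 0.05% parasitemia (final), then incubated with compounds 96 hours at 37 C in 5% CO2. Luminescence after detection reagent addition reported growth.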
Cycloheximide cs – Cycloheximide Counterscreen for Small Molecule Inhibitors of Shiga Toxin; cell reporter, cycloheximide protein synthesis inhibition counterscreen; max response, %; hit rate 12% among 300,000; AID 2314, 2010; in the data active = max response mostly above about 13%, no sharp cut-off; inactive = mostly below about 14%; note: read at 38.3 µM for the half of the compounds with a filed dose; 0% is about no effect
NS1 inh – qHTS Assay for Inhibitors of Influenza NS1 Protein Function; Potency, µM (highest dose often 46.1 µM), for inactives: at the highest dose activity, positive = more growth; hit rate 0.4% among 270,000; note: potency is the fitted concentration of half-maximal effect; actives are rising curves; nearly all actives have a fitted effect of over 50% in size
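In this qHTS, NS1 from influenza A is expressed in budding yeast, where it slows growth. Cells are switched from glucose to 2% galactose medium (pH 6.0, -URA), treated with compound, and growth recovery is read at OD600.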
SARS PLP yeast – qHTS of Yeast-based Assay for SARS-CoV PLP. hit rate 0.19% among 330,000. Potency, µM (doses to about 32.9 µM), inactives show top-dose activity, positive = growth rescue, hits mostly activators. S. cerevisiae expressing SARS-CoV PLpro, growth rescue; note: potency is the fitted concentration of half-maximal effect; 0% is about no effect; nearly all actives have a fitted effect of over 55% in size
Numbers without * were called inactive; i = inactive; ? = inconclusive; · = no result shown; [ ] = another dose, or the depositor's remark. Unless noted, calls come from the whole dose curve.

SMILES	Shiga toxin inh	Pf growth 48h	Pf growth 96h	Cycloheximide cs	NS1 inh	SARS PLP yeast
COc1ccc(-n2nc(C(=O)NCC(=O)NC(C)C)c3ccccc3c2=O)cc1OC	3	·	14%	-3	-2%	2%
CCCCn1c(=O)n(CC(=O)NCc2ccc(C)cc2)c(=O)c2c1nc(CO)n2CCC	-10	?	4.1µM*	11	-5%	1%
O=C(N/N=C/c1c[nH]c2ccccc12)c1cc(Br)ccc1O	29	31%	-2%	18	-45%	-6%
O=C(Nc1ccncc1)C1CCCN(S(=O)(=O)c2cccc3cccnc23)C1 (configuration not stated)	-10	-11%	5.9µM*	-3	-2%	-4%
O=C(Nc1ccccc1F)Nc1cccc2ccc(O)cc12	102*	?	-2%	46*	4%	0%
CCN1C(=O)[C@@H]2[C@@H](c3ccc(-c4ccc(OC)cc4)cc3)N3CCCC[C@@]3(C(=O)OC)[C@@H]2C1=O	·	10µM*	5.2µM*	·	·	3%
COc1ccc(CCNC(=O)c2cc3sc(Cl)cc3n2C)cc1OC	5	-15%	9.3µM*	-2	-48%	-17%
CC(=O)NCCc1csc(-c2ccccc2)n1	39	67%	?	16*	-3%	5%
COC(=O)[C@@]12CCCCN1[C@H](c1ccc(-c3ccc(F)cc3)cc1)[C@@H]1C(=O)N(C)C(=O)[C@@H]12	·	?	13µM*	·	·	-2%
Oc1ccccc1/C=N/n1cnn(Cc2ccccc2Cl)c1=S	-6	15%	17%	7	20%	5%
O=C(COc1cccc2cccnc12)Nc1nccs1	53*	127%	58%	33*	?	6%
CCN(CC)c1ccc(/C=N/NC(=O)c2c(Cl)c(C)nn2C)cc1	4	0%	24%	-1	-32%	3%
COc1cccc(/C=C/C(=O)OCC(=O)NCCC2=CCCCC2)c1	24	25%[5.75 µM]	12%	6	-42%	-1%
CC(=O)OCC(=O)[C@@]1(O)CC[C@H]2[C@@H]3CCC4=CC(=O)CC[C@]4(C)[C@H]3[C@@H](O)C[C@@]21C	24	?	-8%	-2	0%	2%
Cc1cc2c(NC(=O)Nc3ccc(C(C)(C)C)cc3)cccc2nn1	28	?	12µM*	12	11%	0%
Cn1ccc(C(=O)N/N=C/c2cccnc2)n1	45*	9%	-24%	18*	18%	-3%
Cc1ccc(C(=O)N/N=C\c2ccc(OC(=O)c3cccc(F)c3)cc2)cn1	-3	-22%	?	-3	1%	-1%
COC(=O)c1c[nH]n2c(=O)c(Cc3ccc(F)cc3Cl)c(C)nc12	-17	-5%	1.5µM*	-1	-82%	-41%
C[C@H]1CN=C2N(CCNC(=O)CCC3CCCCC3)[C@H](Cc3ccc(O)cc3)CN21	-14	5%	12µM*	1	1%	1%
Cc1ccc(OCCC(=O)OCC(=O)NC(=O)NC2CCCCC2)cc1	·	-11%	18%	·	·	-3%
C=C(C)CNC(=O)c1ccc2nc(Cc3ccc(OC)cc3)oc2c1	39*	11%	-5%	39*	-4%	0%
COc1ccc(S(=O)(=O)N2CCOCC2)cc1NC(=O)CN1CCCC1	18	33%	43%	-2	·	0%
CCCCN(C(=O)COC(=O)CSc1cc(C)c2ccccc2n1)c1c(N)n(CCC)c(=O)[nH]c1=O	3	12%	6%	-2	-27%	-3%
CCN(CC(=O)NC1CCS(=O)(=O)C1)C(=O)c1cc(OC)c(OC)c(OC)c1 (configuration not stated)	·	-14%	-4%	·	·	2%
COc1ccc(/C=N/NC(=O)c2ccc(C)nc2)cc1O	0	15%	-13%	5	9%	1%
SMILES	Shiga toxin inh	Pf growth 48h	Pf growth 96h	Cycloheximide cs	NS1 inh	SARS PLP yeast
CC(=O)c1sc(NC(=O)c2ccccc2F)nc1-c1ccccc1	134*	i	139%	43*	·	-4%
Cc1ccc(S(=O)(=O)NC(CC(C)C)C(=O)N2CCCC2)cc1 (configuration not stated)	-6	?	41%	-1	12%	5%
CCOCc1c(C(=O)NC2CCCCCC2)oc2ccccc12	0	?	-6%	3	-7%	-6%
O=C(NNc1ccccc1)Nc1ccccc1F	87*	-3%	37%	20*	1%	-4%
O=C(O)c1ccccc1NS(=O)(=O)c1cccc2cccnc12	-14	-8%	·	-1	2%	-3%
O=C(O)/C=C/c1cn(-c2ncc(C(F)(F)F)cc2Cl)c2ccccc12	-11	?	-25%	-1	-10%	-16%
OCC[C@@H]1C[C@H](O)[C@@H](O)[C@@]2(OCCCc3ccccc32)O1	-8	5%	-5%	-2	-1%	-12%
COc1cc(C(=O)Nc2nnc(C3=COCCO3)o2)cc(OC)c1OC	-4	-23%	13%	-3	2%	-5%
Cc1ccc(Sc2nnc(-c3ccccc3)cc2C#N)cc1	36	?	·	6	2%	0%
Cc1sc2nc(CSC(C)C(=O)Nc3ccc(Cl)cn3)[nH]c(=O)c2c1C (configuration not stated)	·	-6%	10%	·	·	-5%
CCN(CC)C(=O)CSc1nc2c(sc(=S)n2-c2ccccc2)c(=O)n1-c1ccccc1OC	-2	8.3µM*	0%	-2	15%	-1%
N#Cc1c(Cl)c(Cl)c2nnc(-c3ccc(Br)cc3)n2c1Cl	-18	?	115%	-3	-6%	6%
CCN1CCCC1CNC(=O)CCc1nnc(CCC2CCCCC2)o1 (configuration not stated)	4	-6%	14%	-1	0%	-1%
COc1ccccc1CNS(=O)(=O)c1ccc2[nH]c3c(c2c1)CCCCC3	16	·	·	6	·	·
CC(Sc1nnc(-c2ccco2)n1C)C(=O)Nc1nccs1 (configuration not stated)	·	?	5.2µM*	·	·	6%
O=C(CSc1ncnc2c1cnn2-c1cccc(Cl)c1)NCC1CCCO1 (configuration not stated)	16	-16%	-6%	-1	2%	-5%
Cc1ccc(-c2nnc(COC(=O)c3cccs3)o2)cc1	80*	27%	12%	54*	-46%	?
COc1cc(/C=C/C(=O)c2ccc(O)cc2O)ccc1O	68*	·	·	32*	·	·
COc1ccc(CNC(=O)c2[nH]c(C)c(C(C)=O)c2C)cc1	18	15µM*	?	-1	16%	-2%
Cc1ccc(Oc2cc(NN3CCCCC3)c([N+](=O)[O-])cc2[N+](=O)[O-])c(Cl)c1	-6	?	13µM*	1	22%	-15%
Cc1cc(C)n(CC(=O)c2cccc(N)c2)n1	-16	-2%	19%	-2	6%	1%
